The values that follow come from PubChem BioAssay (NCATS).

Test [1] addresses Cytochrome P450 3A4 (Homo sapiens) (UniProt P08684). The test can be described thus: qHTS Assay for Activators of Cytochrome P450 3A4 (AID 885). Note: nearly all actives have a fitted effect of over 65% in size. In short, it runs like this: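 Human CYP3A4 (20 nM) with Luciferin-PPXE at 25 uM (its KM) in 200 mM KPO4; 10 min compound preincubation, then NADPH regeneration and 60 min reaction at RT. Luciferin read by luminescence; normalized to 57 uM ketoconazole full inhibition.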
On the technique in general: In qHTS, concentration-response curves come from the screen itself.

A short description of test [2]: NCATS anti-infectives library activity on the primary C. elegans qHTS viability assay (AID 1745855; calls by dose curve). In short, it runs like this:
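Viability read-out is GFP fluorescence of PE254-GFP-FLuc C. elegans, measured by laser cytometry (488 nm) at day 0, 3 and 7. Ten L1 worms per well were incubated 7 days at 21 °C with compounds and bacterial capsules in S medium.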

Test [3] is described as follows: NS1 protein of Zika virus - qHTS assay to identify small molecule inhibitors in human HEK 293 cells (AID 1347053). Note: nearly all actives have a fitted effect of over 55% in size. The method, boiled down: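 HEK 293 cells pretreated with compound for 1 h, then infected with ZIKV MR766 (MOI 0.5) for 24 h at 37 C. NS1 detected by TR-FRET with two anti-NS1 antibodies; normalized to uninfected (0%) and infected (100%) wells.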
The nature of test [4]: qHTS of pediatric cancer cell lines to identify multiple opportunities for drug repurposing: Primary screen for TC32 cells (AID 1347089). Note: nearly all actives have a fitted effect of over 60% in size. In short, it runs like this:
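Luminescent ATP read-out (CellTiter-Glo) of metabolically active TC32 cells after 48 h exposure. Concentration-response curves came from 11-point (MIPE, 0.78 nM–46 µM) or 8-point (NPC, 0.59 nM–46 µM) primary titrations; follow-up used 11 points.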

The nature of test [5]: qHTS of pediatric cancer cell lines to identify multiple opportunities for drug repurposing: Primary screen for Saos-2 cells (AID 1347097). Note: potency is the fitted concentration of half-maximal effect; nearly all actives have a fitted effect of over 40% in size. Particulars: Saos-2 viability, CellTiter-Glo ATP luminescence, 48 h. The method, boiled down: (§1)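 Viability was measured as metabolically active cells after 48 hours of treatment, read by CellTiter-Glo luminescence. Compounds were tested at multiple final concentrations, giving concentration-response curves.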

The nature of test [6]: qHTS of pediatric cancer cell lines to identify multiple opportunities for drug repurposing: Primary screen for NB1643 cells (AID 1347099). Note: nearly all actives have a fitted effect of over 50% in size. In short, it runs like this: as §1
Test [7] in a line: qHTS of pediatric cancer cell lines to identify multiple opportunities for drug repurposing: Primary screen for OHS-50 cells (AID 1347103). Note: potency is the fitted concentration of half-maximal effect; nearly all actives have a fitted effect of over 40% in size. The settings on record: OHS-50 osteosarcoma viability, CellTiter-Glo luminescence, 48 h. In short, it runs like this:
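Cells (500-1,000/well) rested 5 h, then received compounds for 48 h; metabolically active cells were measured by CellTiter-Glo luminescence. Final concentrations spanned up to 46 µM (MIPE, 11-point) or 0.59 nM-46 µM (NPC, 8-point) in primary screens, 11-point in follow-ups.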

Test [8] can be described thus: qHTS of pediatric cancer cell lines to identify multiple opportunities for drug repurposing: Primary screen for RD cells (AID 1347104). Note: potency is the fitted concentration of half-maximal effect; nearly all actives have a fitted effect of over 55% in size. The settings on record: RD rhabdomyosarcoma viability, CellTiter-Glo luminescence, 48 h. In short, it runs like this: as §1
Test [9] in a line: qHTS to identify inhibitors of the type 1 interferon - major histocompatibility complex class I in skeletal muscle: primary screen against the NCATS Pharmaceutical Collection (AID 1347407).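 Note: luminescence of HiBiT knocked into endogenous HLA-B as interferon-induced MHC class I level.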 The method, boiled down: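 Compounds […] were added to CRISPR-engineered HLA-B-HiBiT C25cl48 human myoblasts with 4.0 ng/ml IFN-beta. After 24 hrs at 37 C, cells were lysed and HiBiT luminescence measured.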

The target in test [10] is Protein phosphatase 1D (Homo sapiens) (UniProt O15297). The test can be described thus: RapidFire Mass Spectrometry qHTS Assay for Modulators of WT P53-Induced Phosphatase 1 (WIP1) (AID 1347424).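 Note: amount of dephosphorylated VEPPL-S-QETFS peptide product formed by WIP1.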 The method, boiled down: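 10 nM WIP1 + cpd, 1 h RT; + 2 uM VEPPL-pS-QETFS, 5 min RT; stop 0.5% formic acid; labelled product standard 1 uM; RapidFire MS. Buffer 50 mM Tris pH 7.5, 30 mM MgCl2, 1 mM TCEP.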

For test [11] the target is unchanged. The test can be described thus: Rhodamine-PBP qHTS Assay for Modulators of WT P53-Induced Phosphatase 1 (WIP1) (AID 1347425). The method, boiled down:
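WIP1 (5 nM final) was preincubated with compound for 1 hour at room temperature. It then dephosphorylated 10 uM VEPPL-pS-QETFS peptide in Tris-HCl pH 7.5 with 30 mM MgCl2. Released Pi was detected by 10 uM Rh-PBP fluorescence (ex 525/em 598 nm) read at 1-min intervals for 11 min, as delta f1 - f0.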

Test [12] in a line: A High-Content qHTS Against Drug Library for the Identification of Small Molecules that Inhibit DYT1 Early Onset Primary Dystonia-Associated Cell Pathology (AID 1645839; calls by dose curve). In short, it runs like this:
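In this high-content image screen, delE TorsinA mislocalization in inducible Flp-In 293 cells is scored as %pathology, with cell count serving as the counterscreen. Compound exposure lasts 48 h under tetracycline induction in reduced-serum medium.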

Another test concerns MCC-13. Briefly: qHTS assay to identify novel small-molecules to repurpose for Merkel cell carcinoma treatment (AID 1296009). Note: nearly all actives have a fitted effect of over 60% in size. Particulars: MCC and control cell lines, CellTiter-Glo viability, 72 h; series mostly up to 46 µM. The method, boiled down: (§2)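 72 hr, 37 degree celsius; NPC 8-pt / MIPE 11-pt dose response; compound pinned in DMSO; CellTiter-Glo, 10 min RT, luminescence; normalized to no-cell and DMSO controls.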

The subject of a further test is MCC-26. The test is described as above. Particulars: MCC and control cell lines, CellTiter-Glo viability, 72 h; series mostly up to 46 µM. In short, it runs like this: as §2
For orientation: In ATP-based viability assays light output follows the ATP content of the culture.

Test [13] is described as follows: Cell Viability - BJ (AID 421; calls by dose curve;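 note: potency is the fitted concentration of half-maximal effect; cells exposed to compound for 40 hours at 37 °C before readout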). The settings on record: BJ fibroblast viability, qHTS. The method, boiled down:
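Normal human BJ foreskin fibroblasts, 1500/well in complete medium, treated 40 hr at 37 °C. Cellular ATP by CellTiter-Glo luminescence; normalized to DMSO and 100 uM tamoxifen, AC50 from Hill fit.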

Test [14] in a line: Cell Viability - Jurkat (AID 426;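 active = dose-dependent loss of cell ATP signal giving a full or clear fitted curve, ranked by lower potency value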; note: potency is the fitted concentration of half-maximal effect). Particulars: qHTS. The method, boiled down: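 qHTS, 1536-well; Jurkat E6-1, 5000 cells/well, complete medium; cpd 40 hr, 37 °C; CellTiter-Glo 20 min RT; luminescence. AC50 by Hill fit.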
Test [15] is described as follows: Cell Viability - Hek293 (AID 427;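 active = compounds whose dose-response curve shows a full or clear partial loss of cell viability, called from curve shape rather than a numeric limit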;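 note: potency is the fitted concentration of half-maximal effect; cells exposed to compound for 40 hours at 37 °C before reading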). The settings on record: qHTS. In short, it runs like this: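 HEK293 cells in complete medium were exposed to compound for 40 hr at 37 °C, then cellular ATP was read by CellTiter-Glo luminescence. Data were normalized to DMSO (basal) and 100 uM tamoxifen (100% inhibition), and AC50 came from Hill fits.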
The nature of test [16]: Cell Viability - HepG2 (AID 433; calls by dose curve;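 note: potency is the fitted concentration of half-maximal effect; potency for ATP loss meaning cytotoxicity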). Particulars: qHTS. The method, boiled down:
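Cytotoxicity read as ATP loss (CellTiter-Glo luminescence) after 40 hr compound exposure of HepG2, 1500 cells/well, 37 °C. AC50 by Hill equation; 0% set by DMSO, 100% inhibition by 100 uM tamoxifen.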

The nature of test [17]: Cell Viability - MRC5 (AID 434; calls by dose curve;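 note: potency is the fitted concentration of half-maximal effect; potency reflects cytotoxicity seen as loss of intracellular ATP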). The settings on record: MRC5 lung fibroblast viability, qHTS. In short, it runs like this:
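qHTS cytotoxicity in human lung fibroblast MRC5 cells; 40 hr treatment, 37 °C; cellular ATP by luciferase luminescence; DMSO = 0%, 100 uM tamoxifen = 100% inhibition; Hill-fit AC50.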

Test [18] in a line: Cell Viability - SK-N-SH (AID 435; calls by dose curve; note: potency is the fitted concentration of half-maximal effect). Particulars: SK-N-SH neuroblastoma cell viability qHTS. The method, boiled down:
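qHTS cytotoxicity: CellTiter-Glo ATP luminescence after 40 h compound exposure of human neuroblastoma SK-N-SH cells at 37 °C. AC50 derived by Hill-equation fitting, with DMSO as basal and 100 uM tamoxifen as full inhibition.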

A number with no mark means an inactive call. Results filed as inconclusive are left out. The source made the active and inactive calls. Unless noted, calls come from the whole dose curve; as a rule, active = well fitted curve in the direction sought with a large enough effect; inconclusive = small, poorly fitted or top-dose-only effect, or another doubt; inactive = no such curve, though single readings can be large; an effect the other way counts as inactive or inconclusive.

Chain of Protein phosphatase 1D (Homo sapiens) (O15297 whole entry, looked up): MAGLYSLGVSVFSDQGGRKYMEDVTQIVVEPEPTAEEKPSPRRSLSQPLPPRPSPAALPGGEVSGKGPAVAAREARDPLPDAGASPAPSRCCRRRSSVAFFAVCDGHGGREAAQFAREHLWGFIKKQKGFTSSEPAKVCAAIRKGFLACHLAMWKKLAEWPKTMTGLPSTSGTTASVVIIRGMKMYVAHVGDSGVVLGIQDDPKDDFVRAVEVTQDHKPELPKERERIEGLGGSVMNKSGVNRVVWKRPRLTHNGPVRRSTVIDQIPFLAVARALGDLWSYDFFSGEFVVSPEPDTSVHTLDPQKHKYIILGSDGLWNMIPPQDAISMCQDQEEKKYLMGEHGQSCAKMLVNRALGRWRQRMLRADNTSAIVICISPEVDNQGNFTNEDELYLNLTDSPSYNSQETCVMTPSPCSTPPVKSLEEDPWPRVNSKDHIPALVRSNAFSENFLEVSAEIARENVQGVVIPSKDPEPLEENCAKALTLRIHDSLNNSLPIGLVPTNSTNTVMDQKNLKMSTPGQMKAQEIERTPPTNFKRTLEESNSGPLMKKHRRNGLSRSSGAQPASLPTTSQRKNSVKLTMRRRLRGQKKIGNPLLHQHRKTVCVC
Chain of Cytochrome P450 3A4 (Homo sapiens) (P08684 whole entry, looked up): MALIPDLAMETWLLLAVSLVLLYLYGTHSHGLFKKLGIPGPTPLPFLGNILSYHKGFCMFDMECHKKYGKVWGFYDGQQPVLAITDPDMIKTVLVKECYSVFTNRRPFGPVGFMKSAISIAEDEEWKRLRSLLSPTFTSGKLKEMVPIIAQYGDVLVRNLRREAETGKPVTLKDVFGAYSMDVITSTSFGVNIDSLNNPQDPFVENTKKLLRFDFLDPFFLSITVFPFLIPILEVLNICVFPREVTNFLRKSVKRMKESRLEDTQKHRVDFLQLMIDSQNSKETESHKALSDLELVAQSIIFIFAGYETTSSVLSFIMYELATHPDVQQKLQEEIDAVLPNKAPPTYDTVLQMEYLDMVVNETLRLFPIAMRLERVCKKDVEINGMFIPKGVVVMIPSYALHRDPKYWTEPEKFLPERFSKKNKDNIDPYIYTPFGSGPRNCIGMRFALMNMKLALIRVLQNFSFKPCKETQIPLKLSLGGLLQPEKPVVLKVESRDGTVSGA

Regarding `Oc1ccc(Nc2nc(-c3ccc(Cl)cc3)cs2)cc1`, the Potency entry in [1] is “inactive”.

Consider `N#C[C@@H]1C[C@@H]2C[C@@H]2N1C(=O)[C@@H](N)C12CC3CC(CC(O)(C3)C1)C2`, for which the Potency entry in test [2] is “inactive”.

With `CS(=O)(=O)c1ccc(-c2cn3ccccc3n2)cc1`, the compound was classed as inactive in [3], in test [4], in [9], in test [10], in test [11] and in test [12]. Also, the compound was called inactive with MCC-13 and in the test with MCC-26. The Potency was 16.8 µM (active) in [5], 17.4 µM (active) in [7] and 23.7 µM (active) in test [8]. Also, the Potency result in test [6] was “inactive”.

In the case of `Nc1ccc(N)c([N+](=O)[O-])c1`, the Potency in [13], in [14], in test [15], in [16], in test [17] and in test [18] was above 92 µM in each case.
